Here are results for nine compounds from PubChem BioAssay AID2615 (Southern Research Specialized Biocontainment Screening …, 2010).

Activity calls are given as the source filed them. No rule for the calls is given here.

The nature of the assay: antiviral efficacy and BSC cell toxicity – BSC cells, SV40 T antigen inhibitor project, confirmation (AID 2615). The following applies: BSC cells SV40 infection; outcome: CPE inhibition; viability: CPE inhibition, viability, at 100 µM, stronger effect = lower value; series mostly up to 200 µM.

Usually viability stands for a read-out of living cells in per cent, often relative to untreated cells. In the case of `ClC(Cl)(c1nnnn1-c1ccc(Br)cc1)c1nnnn1-c1ccc(Br)cc1`, the compound was called inactive and the viability was -0.31%. Turning to `COc1ccc(-n2nnnc2C(Cl)(Cl)c2nnnn2-c2ccc(OC)cc2)cc1`, the compound was classed as inactive and the viability came to 6.3%. As to `Nc1nc2ccc(C(=O)N3CCCCC3)cc2s1`, the compound was classed as inactive and the viability amounted to 103%.

As for `Nc1nc2ccc(S(=O)(=O)N3CCCCC3)cc2s1`, the compound was called inactive and the viability was 0.95%. As to `Nc1nc2ccc(C(=O)N3CCOCC3)cc2s1`, the compound was classed as inactive and the viability is 101%. With `ClC(Cl)(c1nnnn1-c1ccccc1)c1nnnn1-c1ccccc1`, the viability turned out to be 0.34%. With `CCN(CC)C(=O)c1ccc2nc(N)sc2c1`, the compound was called inactive and the viability came to 87.6%. For `Cc1ccc2c(c1)C1C=CCC1C(C(=O)O)N2` (configuration not stated) the same measures were “inactive” and 41.3%. As for `Cc1cc(C)c2c(=O)n(CC(=O)Nc3cccc(Cl)c3C)sc2n1`, the outcome was inactive and the viability was 2.65%.
